The source of these data is PubChem BioAssay.

Each structure is given as a SMILES string. Active and inactive are the calls of the source.

The nature of test [1]: binders of probe aFSTL3 on microarray, primary screen, stem cell growth factor project, biochemical, small-molecule microarray, fluorescence 635/667 (AID 1064).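 Also: measures binding of the biotinylated anti-FSTL3 antibody to printed compounds.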 The conditions noted are these: higher = more signal.
Test [2] is described as follows: binders from COS7 lysate, DM2A8 probe, primary screen, torsin A project, cell lysate, small-molecule microarray, fluorescence 635/667 (AID 1065). The conditions noted are these: higher = more signal, COS7 lysate expressing mutant human TOR1A.
Test [3] can be described thus: binders of probe aFGF2 on microarray, primary screen, stem cell growth factor project, biochemical, small-molecule microarray, fluorescence 635/667 (AID 1067).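 Also: measures binding of biotinylated aFGF2 protein to printed compounds on slides; z-score merges feature fluorescence and signal-to-noise across triplicate slides.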 The conditions noted are these: higher = more signal.
A short description of test [4]: binders of probe aFGF10 on microarray, primary screen, stem cell growth factor project, biochemical, small-molecule microarray, fluorescence 635/667 (AID 1071).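 Also: score merges 667 nm spot intensity and signal to noise from triplicate slides.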 To be noted: higher = more signal.
Test [5] concerns the target Neurogenic locus notch homolog protein 2 (Homo sapiens) (UniProt Q04721). The test is described as follows: Notch2 binders on small-molecule microarrays, primary screen, biochemical, small-molecule microarray, 635 nm fluorescence, stem cell growth factors (AID 1073). The conditions noted are these: Notch2 binding, higher = more signal.
For test [6], the target named is Pro-neuregulin-1, membrane-bound isoform (Homo sapiens) (UniProt Q02297). The test is described as follows: NRG1 binders on small-molecule microarrays, primary screen, psychiatric disease protein project, biochemical, small-molecule microarray, fluorescence 635/667 (AID 1075).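 Also: score combines 667 nm spot fluorescence with signal to noise.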 To be noted: NRG1 binding, 635 nm fluorescence, higher = more signal.
Sequence of Pro-neuregulin-1, membrane-bound isoform (Homo sapiens) (Q02297 whole entry, looked up, the tested form may be a part, canonical isoform): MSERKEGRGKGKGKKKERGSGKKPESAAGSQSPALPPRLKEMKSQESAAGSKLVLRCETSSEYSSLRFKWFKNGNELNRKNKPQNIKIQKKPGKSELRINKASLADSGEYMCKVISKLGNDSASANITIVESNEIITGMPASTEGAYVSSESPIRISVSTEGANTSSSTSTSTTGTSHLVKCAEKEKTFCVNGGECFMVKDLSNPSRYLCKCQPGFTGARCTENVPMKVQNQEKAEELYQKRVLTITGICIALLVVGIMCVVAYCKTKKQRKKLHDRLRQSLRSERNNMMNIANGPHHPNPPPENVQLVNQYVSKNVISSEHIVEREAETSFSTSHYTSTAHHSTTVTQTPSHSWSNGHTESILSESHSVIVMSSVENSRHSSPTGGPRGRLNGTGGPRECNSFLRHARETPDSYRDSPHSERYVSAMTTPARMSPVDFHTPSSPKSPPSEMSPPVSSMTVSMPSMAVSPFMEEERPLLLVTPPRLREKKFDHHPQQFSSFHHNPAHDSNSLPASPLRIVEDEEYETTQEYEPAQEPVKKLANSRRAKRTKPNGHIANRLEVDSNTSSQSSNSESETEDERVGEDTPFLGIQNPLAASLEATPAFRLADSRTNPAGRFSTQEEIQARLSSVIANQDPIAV
Test [7] has as its system Neuregulin-1 EGF-like domain. In words: binders of neuregulin-1 EGF-like domain, primary screen, biochemical, small-molecule microarray, 635 nm fluorescence (AID 1081).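 Also: binding of the protein to compounds printed on small-molecule microarray slides.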 The conditions noted are these: small-molecule microarray binding, higher = more signal.
A short description of test [8]: FRG1 promoter luciferase signal modulators, primary screen, FRG1 inhibition for FSHD, cell-based, C2C12 myotubes, firefly/Renilla luciferase, luminescence (AID 1084). The conditions noted are these: higher = more signal, called active from +8 up or from −8 down.
The nature of test [9]: binders of probe aFST on microarray, primary screen, stem cell growth factor project, biochemical, small-molecule microarray, fluorescence 635/667 (AID 1086).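 Also: score merges 667 nm fluorescence with signal-to-noise of each printed compound spot.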 To be noted: higher = more signal.
Test [10] is described as follows: binders of probe aHhip on microarray, primary screen, stem cell growth factor project, biochemical, small-molecule microarray, fluorescence 635/667 (AID 1087).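 Also: score merges spot fluorescence at 667nm with spot signal to noise ratio.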 To be noted: higher = more signal.

Sequence of Neurogenic locus notch homolog protein 2 (Homo sapiens) (Q04721 whole entry, looked up, canonical isoform): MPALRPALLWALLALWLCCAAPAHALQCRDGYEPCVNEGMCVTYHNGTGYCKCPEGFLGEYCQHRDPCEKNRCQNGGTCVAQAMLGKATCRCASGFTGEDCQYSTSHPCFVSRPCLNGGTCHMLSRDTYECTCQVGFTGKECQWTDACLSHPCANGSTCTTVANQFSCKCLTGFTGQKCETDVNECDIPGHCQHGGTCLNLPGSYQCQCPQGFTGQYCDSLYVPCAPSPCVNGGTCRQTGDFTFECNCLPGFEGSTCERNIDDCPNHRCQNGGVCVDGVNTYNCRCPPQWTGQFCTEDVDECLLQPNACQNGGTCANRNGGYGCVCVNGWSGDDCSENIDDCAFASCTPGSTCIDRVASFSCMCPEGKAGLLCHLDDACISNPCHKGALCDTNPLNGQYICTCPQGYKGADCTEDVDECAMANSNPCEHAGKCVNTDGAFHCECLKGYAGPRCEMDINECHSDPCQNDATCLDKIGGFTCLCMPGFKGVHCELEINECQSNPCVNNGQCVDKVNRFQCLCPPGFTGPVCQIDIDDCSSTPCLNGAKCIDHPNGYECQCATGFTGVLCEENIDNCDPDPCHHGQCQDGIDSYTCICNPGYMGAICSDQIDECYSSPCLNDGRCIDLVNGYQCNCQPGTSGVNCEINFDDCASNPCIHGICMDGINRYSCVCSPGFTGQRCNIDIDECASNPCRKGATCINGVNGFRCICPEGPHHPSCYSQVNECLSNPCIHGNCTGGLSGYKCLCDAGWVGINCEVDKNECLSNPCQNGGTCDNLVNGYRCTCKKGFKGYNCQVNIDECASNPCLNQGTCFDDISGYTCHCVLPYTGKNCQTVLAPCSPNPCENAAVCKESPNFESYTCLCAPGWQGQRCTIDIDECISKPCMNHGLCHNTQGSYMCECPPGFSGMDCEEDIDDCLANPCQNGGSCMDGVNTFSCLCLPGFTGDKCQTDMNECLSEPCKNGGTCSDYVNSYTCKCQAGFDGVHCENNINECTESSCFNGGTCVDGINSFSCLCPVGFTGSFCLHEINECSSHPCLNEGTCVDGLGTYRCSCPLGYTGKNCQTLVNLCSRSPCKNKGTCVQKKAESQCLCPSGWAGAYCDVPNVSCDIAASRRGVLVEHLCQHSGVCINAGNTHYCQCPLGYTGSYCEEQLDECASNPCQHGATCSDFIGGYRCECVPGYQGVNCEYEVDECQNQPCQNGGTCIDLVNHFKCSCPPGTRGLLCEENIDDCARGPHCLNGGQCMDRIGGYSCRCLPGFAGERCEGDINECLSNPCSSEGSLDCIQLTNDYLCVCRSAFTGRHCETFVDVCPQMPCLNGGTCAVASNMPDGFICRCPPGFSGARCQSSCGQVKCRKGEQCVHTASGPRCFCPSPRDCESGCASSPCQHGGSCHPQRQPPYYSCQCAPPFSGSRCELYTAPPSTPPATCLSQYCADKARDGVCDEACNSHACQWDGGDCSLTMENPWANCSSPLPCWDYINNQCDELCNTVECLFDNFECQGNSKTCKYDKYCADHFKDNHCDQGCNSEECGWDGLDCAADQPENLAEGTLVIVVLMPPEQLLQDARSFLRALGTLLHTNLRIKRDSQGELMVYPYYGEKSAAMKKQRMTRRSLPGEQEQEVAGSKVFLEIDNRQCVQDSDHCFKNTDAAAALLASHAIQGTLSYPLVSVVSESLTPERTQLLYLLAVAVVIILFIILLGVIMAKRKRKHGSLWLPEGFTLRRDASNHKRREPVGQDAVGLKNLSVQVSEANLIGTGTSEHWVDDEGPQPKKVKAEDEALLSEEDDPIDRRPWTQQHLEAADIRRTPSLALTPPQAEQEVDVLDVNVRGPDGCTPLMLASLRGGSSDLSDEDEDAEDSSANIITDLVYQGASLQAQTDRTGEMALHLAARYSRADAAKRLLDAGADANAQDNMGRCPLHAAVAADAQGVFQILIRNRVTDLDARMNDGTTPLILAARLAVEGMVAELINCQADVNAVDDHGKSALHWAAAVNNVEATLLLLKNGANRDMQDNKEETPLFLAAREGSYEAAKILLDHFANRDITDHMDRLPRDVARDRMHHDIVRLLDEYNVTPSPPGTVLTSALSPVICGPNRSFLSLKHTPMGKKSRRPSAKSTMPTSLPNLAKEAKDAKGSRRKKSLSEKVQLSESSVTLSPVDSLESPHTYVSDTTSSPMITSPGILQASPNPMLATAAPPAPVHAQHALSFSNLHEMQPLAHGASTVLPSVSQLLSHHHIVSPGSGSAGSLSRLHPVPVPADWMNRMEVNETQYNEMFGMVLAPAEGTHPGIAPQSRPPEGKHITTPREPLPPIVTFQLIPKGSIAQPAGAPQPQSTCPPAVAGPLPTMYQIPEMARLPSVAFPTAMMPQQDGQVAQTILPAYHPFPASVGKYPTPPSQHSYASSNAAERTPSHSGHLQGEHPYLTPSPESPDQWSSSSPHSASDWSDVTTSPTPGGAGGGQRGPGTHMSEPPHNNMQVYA

As for `CCOC(=O)C[C@H]1[C@H](OC(=O)c2ccccc2-c2ccccc2)[C@@H](NC(=O)Cc2ccc(OC)cc2)c2cc(OCCCO)ccc2N1C(=O)c1ccccc1`, the composite z-score in test [1] is -0.0656; in test [2], 0.629; in test [3] it was -0.0942; in test [4], 0.321; in test [5], 0.125; in test [6] it was -0.299. The composite z-score in [7] was -0.537; in test [9], 0.369; in test [10] it was -0.0645. Besides, the z-score in [8] was -0.735 (inactive).

Turning to `C#CCN(C(/C=C/c1ccccc1)CO)C(C(=O)O)c1ccccc1` (stereo not given), the composite z-score is -0.27 in test [1]; -0.769 in test [2]; -0.159 in test [3]; 0.263 in [4]; 0.0504 in test [5]; -0.165 in test [6]. The composite z-score in test [7] is -0.435; in [9], -0.652; in [10], -0.284. For the same compound, the z-score in [8] was 1.2 (inactive).

On to `C[C@]1(C(=O)NCc2ccccc2)c2ccccc2C(=O)N(Cc2ccc(OC(F)(F)F)cc2)[C@H]1c1ccc(CO)cc1`, for which the composite z-score was 0.161 in [1]; 1.14 in [2]; -0.0507 in test [3]; -0.0562 in [4]; -0.323 in test [5]; 0.349 in [6]. In addition, the composite z-score in [7] is 0.711; in [9], -0.409; in test [10] it was -0.431. Also, the z-score in test [8] is -4.27 (inactive).

`COc1ccc(C#Cc2ccc3c(c2)[C@]2(C(=O)N3)[C@H](C(=O)NC[C@H](O)c3ccccc3)[C@H]3C(=O)O[C@H](c4ccccc4)[C@H](c4ccccc4)N3[C@@H]2c2ccc(OCCO)cc2)cc1`: the composite z-score in test [1] is -0.547; in [2] it was 0.637; in test [3], -0.0005; in [4], 0.6; in [5] it was 0.975; in test [6] it was 1.07. Moreover, the composite z-score in test [7] is 1.19; in test [9] it was 0.0324; in test [10] it was -0.32. Moreover, the z-score in [8] was 0.943 (inactive).

For the compound `COc1ccccc1CN1C(=O)c2ccccc2[C@@H](C(=O)NCCN2CCOCC2)[C@@H]1c1ccc(CO)cc1`, the composite z-score in test [1] is 0.109; in test [2] it was -0.267; in test [3] it was -0.0999; in [4], 0.539; in test [5] it was 0.159; in [6], 1.01. Also, the results for the composite z-score in test [7], in [9] and in [10] were 1.47, -0.2 and -0.169, respectively. Further, in test [8], the z-score is -2.69 (inactive).

In the case of `COCCCNC(=O)[C@@]1(CCC(=O)OC(C)(C)C)N=C(c2ccc(OCCCO)cc2)O[C@H]1c1ccccc1CN=[N+]=[N-]`, the composite z-score in [1] is -0.073; in [2], -0.158; in [3] it was -0.0724; in [4], 0.527; in test [5], 1.67; in test [6] it was 1.59. Besides, the values for the composite z-score in [7], in [9] and in test [10] were 1.27, 1.53 and 0.238, respectively. The z-score in [8] is 2.42 (inactive).

With `O=C1O[C@@H](c2ccccc2)[C@@H](c2ccccc2)N2[C@@H](c3ccccc3OCCO)[C@]3(C(=O)Nc4ccc(C#CC5(O)CCCCCC5)cc43)[C@@H](C(=O)Nc3nc4ccccc4s3)[C@H]12`, the composite z-score was -0.508 in [1]; 0.984 in [2]; -0.0113 in test [3]; 0.895 in test [4]; 1.22 in [5]; 0.678 in [6]. Also, the composite z-score in test [7] worked out at 1.11; in test [9], 0.806; in test [10], 1.22. Besides, the z-score in [8] was -0.0944 (inactive).

`COc1ccc(NN2C(C(O)c3ccc(OC)c(OCc4ccccc4)c3)C=CC3C(=O)N(C4CCCCC4)C(=O)C32)cc1` (stereo not given): the composite z-score in test [1] was 0.243; in test [2], -0.116; in test [3], 0.136; in test [4] it was 0.395; in test [5] it was 1.56; in test [6], 1.4. Also, the composite z-score in [7] amounted to 0.936; in test [9], 0.857; in test [10], 0.0749. Moreover, in [8], the z-score is 0.0498 (inactive).

`C=CCC(OC(C)=O)[C@@H]1[C@@H](N(Cc2cc3ccccc3o2)C(=O)c2ccc(C)cc2)c2cc(OCCCO)ccc2N1C(=O)c1ccc2ccccc2c1` (stereo not given in full): the composite z-score is -0.0336 in test [1]; 0.117 in test [2]; -0.0785 in [3]; 0.339 in test [4]; 0.112 in [5]; -0.189 in test [6]. In addition, the composite z-score in [7] is 0.38; in test [9] it was -0.0921; in test [10] it was -0.201. The z-score in test [8] is -2.76 (inactive).

Turning to `O=C1O[C@@H](c2ccccc2)[C@@H](c2ccccc2)N2[C@@H](c3ccc(OCCO)cc3)[C@]3(C(=O)Nc4ccccc43)[C@@H](C(=O)Nc3nc4ccccc4s3)[C@H]12`, the composite z-score in test [1] worked out at 0.509; in test [2], 0.58; in test [3] it was 0.0732; in test [4], 0.962; in test [5] it was 1.49; in test [6], 1.45. Besides, the composite z-score was 1.3 in test [7], 1.01 in [9] and 0.629 in [10]. The z-score in [8] is -3.08 (inactive).

`O=C1OCCC=C[C@H]2OC34C=CCN(Cc5ccccc5)C(=O)[C@H]3N(CCCCCCO)C(=O)[C@@H]4C12` (stereo not given in full): the composite z-score in test [1] is 0.359; in test [2] it was -1.01; in test [3], -0.196; in test [4], -0.384; in [5] it was -0.91; in test [6], 1.88. Also, the figures for the composite z-score in test [7], in [9] and in [10] were 0.92, -0.26 and -0.621, respectively. Besides, in test [8], the z-score is -0.386 (inactive).

Consider `COc1ccc([Si](C)(C)[C@@H]2[C@@H](CCn3cc([C@H](O)c4ccccc4)nn3)O[C@]3(C(=O)N(Cc4ccc(N5C(=O)c6cccc7cccc5c67)cc4)c4ccccc43)[C@H]2C)cc1`, for which the composite z-score in test [1] is 0.428; in test [2] it was 0.174; in test [3] it was -0.162; in test [4] it was -0.16; in test [5], -0.574; in test [6], 0.569. Moreover, the composite z-score is 0.594 in [7], -0.587 in test [9] and -0.199 in [10]. For the same compound, the z-score in test [8] was -0.353 (inactive).

On to `[N-]=[N+]=NCc1ccccc1[C@@H]1OC(c2ccc(OCCCO)cc2)=N[C@]1(Cc1ccccc1N=[N+]=[N-])C(=O)NCc1ccccc1`, for which the composite z-score in test [1] was -0.253; in test [2], 0.485; in test [3], -0.0287; in [4] it was 0.272; in test [5], 1.15; in test [6] it was 0.612. Moreover, the composite z-score was 1.05 in [7], 0.221 in test [9] and -0.113 in test [10]. The z-score in [8] is -1.66 (inactive).

`CCCCCCc1nc(CCCc2cc3c(c(CCCCCC)n2)[Si](C(C)C)(C(C)C)OC3)cc2c1[Si](C(C)C)(C(C)C)OC2`: the composite z-score was -0.0039 in test [1]; 0.0271 in [2]; -0.149 in test [3]; -0.408 in test [4]; -0.955 in test [5]; -0.247 in test [6]. Besides, the figures for the composite z-score in [7], in test [9] and in [10] were -0.774, -0.344 and 0.0274, respectively. Further, the z-score in [8] is 0.521 (inactive).
